Screening data deposited in PubChem by University of Kansas High Throughput Screening Laboratory.
Most compounds without a hit are left out; they make up all but 3.6% or so of the library.
mHTT CaM bind – mutant huntingtin-calmodulin interaction inhibitors – biochemical, AlphaScreen, primary screen; P42858; AlphaScreen His-mHTT/GST-CaM binding, luminescence; inhibition, % at 15 µM; actives 3.6% (n = 190,000);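 further: 0% = both proteins with DMSO and 100% = one protein alone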
Pf apPOL inh – Pf-apPOL inhibitors, biochemical, fluorescence; actives 0.25% (n = 210,000); Plasmodium falciparum apicoplast DNA polymerase (apPOL); inhibition, % at 10 µM; Recombinant Pf-apPOL, molecular beacon fluorescence, 1.5 h
* hit, by the source's call. No stated cut-off is given here; in the data, active means inhibition above about 50%; inactive means the rest.

Results for CCCN1CCN(C(=O)C2CCN(c3cncnc3N3CCOCC3)CC2)CC1 ?
mHTT CaM bind: -5; Pf apPOL inh: -8

How did Cc1cccc(-n2nc3c(c2NC(=O)C2CC2)CS(=O)C3)c1C (stereo unspecified) do in these assays?
mHTT CaM bind: 1; Pf apPOL inh: -2

How did CCN(CC)Cc1cc(Cl)c2cccnc2c1O do in these assays?
mHTT CaM bind: 100*; Pf apPOL inh: 0

What do the screens show for `O=C1CCCC2=C1C(c1ccc([N+](=O)[O-])cc1)C1C(=O)c3ccccc3C1=N2` (stereo unspecified)?
mHTT CaM bind: 26; Pf apPOL inh: 17

How did O=C(NCCc1ccco1)C1CCN(Cc2cc3ccccc3n2Cc2ccccc2)CC1 do in these assays?
mHTT CaM bind: 58*; Pf apPOL inh: 1

What do the screens show for `O=S(=O)(Nc1cccc2cccnc12)c1cc(Cl)c(Cl)cc1Cl`?
Pf apPOL inh: -75

Results for Cn1ccc2c(-c3ccccc3F)cc3c(c21)C1CCC3C1 (stereo unspecified) ?
mHTT CaM bind: 13; Pf apPOL inh: -3

How did CC1CCN(S(=O)(=O)N2CCCC(C(=O)NC(C)C)C2)CC1 (stereo unspecified) do in these assays?
mHTT CaM bind: 4; Pf apPOL inh: 95*

What do the screens show for `N#CSCC(=O)N1c2ccccc2Sc2ccc(C(F)(F)F)cc21`?
mHTT CaM bind: 3; Pf apPOL inh: 14

Results for O=C(CSc1nccn1Cc1ccco1)NC1CCCCC1 ?
mHTT CaM bind: -10; Pf apPOL inh: -6

How did COc1ccc(Cl)cc1/C=C/c1ccc2cccc(O)c2n1 do in these assays?
mHTT CaM bind: 52*; Pf apPOL inh: -7

Results for Cc1ccccc1-n1nc2c(c1NC(=O)Cc1ccccc1)CS(=O)(=O)C2 ?
mHTT CaM bind: 5; Pf apPOL inh: -7

Results for CCc1nnc2n1N=C(c1ccc3c(c1)OCCO3)CS2 ?
mHTT CaM bind: 5; Pf apPOL inh: -2

How did CC1=NOC(=O)/C1=C/c1ccc(OCc2cccc(F)c2)c(Br)c1 do in these assays?
mHTT CaM bind: 31; Pf apPOL inh: -2

How did NNc1nccc(Nc2ccccc2C(=O)O)n1 do in these assays?
mHTT CaM bind: 100*; Pf apPOL inh: -4

Results for O=C(COc1cc(Cl)c(Cl)cc1Cl)Nc1ccc(F)cc1F ?
mHTT CaM bind: -2; Pf apPOL inh: 0

What do the screens show for `COc1cccc(NC(=O)N2CCCC2c2ccccc2C)c1` (stereo unspecified)?
mHTT CaM bind: -8; Pf apPOL inh: 2

How did Cn1nc(-c2nc(-c3ccccc3F)no2)c2c1CCN(C(=O)C1(c3ccccc3)CC1)C2 do in these assays?
mHTT CaM bind: 4; Pf apPOL inh: -2

How did O=C1OC(c2ccc3c(c2)OCO3)N(C(=O)c2cc3ccccc3o2)c2ccccc21 (stereo unspecified) do in these assays?
mHTT CaM bind: -7; Pf apPOL inh: -2

What do the screens show for `COc1ccccc1/C=C1\C(=O)Nc2ccc(F)cc21`?
mHTT CaM bind: 30; Pf apPOL inh: 2

How did COc1ccccc1N(CC(N)=O)S(=O)(=O)c1ccccc1 do in these assays?
mHTT CaM bind: -6; Pf apPOL inh: -5

What do the screens show for `Cc1ccc(S(=O)(=O)N2CCC(C(=O)Nc3ccc(F)cc3F)CC2)cc1`?
mHTT CaM bind: -2; Pf apPOL inh: -20

What do the screens show for `COc1ccc(Nc2cc(-n3cccn3)ncn2)cc1`?
mHTT CaM bind: -3; Pf apPOL inh: -1

What do the screens show for `CCOc1ccc(NC(=O)COc2ccccc2)c([N+](=O)[O-])c1`?
mHTT CaM bind: 23; Pf apPOL inh: -4

How did COc1ccc(CNC(=O)c2cc3c(n2C)CCN(Cc2ccc(F)cc2)C3)cc1 do in these assays?
mHTT CaM bind: 31; Pf apPOL inh: -3

How did C=CSc1sc(Cl)c(N(C)Cc2ccccc2)c1[N+](=O)[O-] do in these assays?
mHTT CaM bind: 64*; Pf apPOL inh: -76

How did O=C(c1cc2ccccc2[nH]1)N1CCC2(CC1)NC(=O)N(Cc1ccc(Cl)cc1)C2=O do in these assays?
mHTT CaM bind: 99*; Pf apPOL inh: -2

What do the screens show for `C=CSc1sc(Cl)c(N2CCCC2)c1[N+](=O)[O-]`?
mHTT CaM bind: 75*; Pf apPOL inh: 6

How did COc1ccc(C(=O)Nc2nc(CC(=O)NCc3cccs3)cs2)cc1 do in these assays?
mHTT CaM bind: 1; Pf apPOL inh: -1

What do the screens show for `COc1ccc(C(=O)N2CCC(n3nc(-c4ccsc4)ccc3=O)CC2)cc1`?
mHTT CaM bind: 98*; Pf apPOL inh: -6

Results for Cc1cccc(-c2nnc(NC(=O)Nc3ccc(F)cc3)s2)c1 ?
mHTT CaM bind: -8; Pf apPOL inh: -3

Results for O=S(=O)(Nc1ccc(Nc2ccccc2)c(NS(=O)(=O)c2ccccc2)c1)c1ccccc1 ?
mHTT CaM bind: 63*; Pf apPOL inh: -2

How did COc1ccc(-n2c(C)ccc2C)cc1Cl do in these assays?
mHTT CaM bind: 62*; Pf apPOL inh: -6

What do the screens show for `Cn1nc(COCc2ccccc2)c2c1CCN(S(=O)(=O)c1ccccc1)C2`?
mHTT CaM bind: 27; Pf apPOL inh: 0

How did O=C1Nc2ccc(Br)cc2/C1=C/c1ccc(Br)cc1 do in these assays?
mHTT CaM bind: 35; Pf apPOL inh: 2

Results for CN1CCN(Cc2c(C(=O)O)nnn2-c2nonc2N)CC1 ?
mHTT CaM bind: 5; Pf apPOL inh: -1

How did Cc1nc2c(C(=O)O)cnn2c(C)c1Cc1cccc(Cl)c1 do in these assays?
mHTT CaM bind: -3; Pf apPOL inh: -11

Results for Cc1ccnc(Nc2nc(C)c(C(=O)N3CCC(C)CC3)s2)c1 ?
mHTT CaM bind: 15; Pf apPOL inh: -4

How did O=C(C1CCC(Cn2c(=O)[nH]c3ccsc3c2=O)CC1)N1CCCCC1 (stereo unspecified) do in these assays?
mHTT CaM bind: 1; Pf apPOL inh: -2

What do the screens show for `Cc1cc(S(=O)(=O)NCC2CCN(C(=O)NC(C)(C)C)CC2)c(Cl)cc1Cl`?
mHTT CaM bind: -4; Pf apPOL inh: 3

What do the screens show for `O=C1CS/C(=C(\C(Cl)=C(Cl)Cl)[N+](=O)[O-])N1c1ccc(F)cc1`?
mHTT CaM bind: 36; Pf apPOL inh: 4

Results for CC(=O)N1N=C(c2c(-c3ccccc3)c3cc(Br)ccc3[nH]c2=O)CC1c1ccco1 (stereo unspecified) ?
mHTT CaM bind: 95*; Pf apPOL inh: 0

How did COc1ccccc1NC(=O)C1=C(C)Nc2nc3ccccc3n2C1c1cccnc1 (stereo unspecified) do in these assays?
mHTT CaM bind: 5; Pf apPOL inh: -3

What do the screens show for `CCN(CC)c1ccc(C=Nc2ccc(C)cc2)cc1`?
mHTT CaM bind: -4; Pf apPOL inh: -4

Results for CCCOc1ccc(C2Nc3ccc4ncccc4c3C3=C2C(=O)CCC3)cc1 (stereo unspecified) ?
mHTT CaM bind: 58*; Pf apPOL inh: 0

Results for CC1=NN(c2cc(C)nc(-c3ccccc3O)n2)C(=O)C1 ?
mHTT CaM bind: 56*; Pf apPOL inh: -12

How did CN1C(=O)c2cccnc2Sc2cc(NC(=O)c3ccccc3F)ccc21 do in these assays?
mHTT CaM bind: 0; Pf apPOL inh: -7
